From PubChem BioAssay (EPA / NIEHS)
Calls of active or inactive are those of the source. Rule for the calls: active = hit-call score of the fitted dose curve at least 0.9, where 1 is the maximum; inactive = score below 0.9.

assay: ATG_PBREM_CIS: Attagene CIS-FACTORIAL HepG2 Assay for human Phenobarbital-responsive Enhancer Module (PBREM) (AID 2282955); conditions: HepG2 PBREM cis-reporter, Attagene multiplexed transcription; actives raise or lower the signal
Procedure: ATG_CIS is a cell-based, multiplexed-readout assay that uses HepG2, a human liver cell line, with measurements taken at 24 hours after chemical dosing in a 24-well plate.ATG_PBREM_CIS is one of 52 assay component(s) measured or calculated from the ATG_CIS assay. It is designed to make measurements of mRNA induction, a form of inducible reporter, as detected with fluorescence intensity signals by Reverse transcription polymerase chain reaction (RT-PCR) and Capillary electrophoresis technology.Data from the assay component ATG_PBREM_CIS was analyzed into 1 assay endpoint. This assay endpoint, ATG_PBREM_CIS, was analyzed with bidirectional fitting relative to DMSO as the negative control and baseline of activity. Using a type of inducible reporter, measures of mRNA for gain or loss-of-signal activity can be used to understand the reporter gene at the transcription factor-level as they relate to the gene NR1I3. Furthermore, this assay endpoint can be referred to as a primary readout, because this assay has produced multiple assay endpoints where this one serves a reporter gene function. To generalize the intended target to other relatable targets, this assay endpoint is annotated to the nuclear receptor intended target family, where the subfamily is non-steroidal.
Human liver HepG2 cells are transiently transfected with multiple reporter transcription units (MRTUs) in 6-well plates using FuGene 6 reagent (Roche; 3 ml FuGene/1 mg DNA). The MRTU constructs are regulated by a cis-regulating element (promoter). […] A major difference between the CIS and TRANS system is that in CIS activities of endogenous TFs are measured, whereas the TRANS assay evaluates changes in activities of exogenous, chimeric NR-Gal4 proteins. […] At the end of 24 hour incubation, total RNA was isolated using TriZol reagent (Invitrogen). The isolated RNA is then reverse-transcribed using oligo(dT) primer and Mo-MLV reverse transcriptase (Invitrogen) with DNAse I (Ambion) treatment for 30 min. The one-tenth of the produced cDNA was amplified by PCR using Taq DNA polymerase (Invitrogen) and two reporter sequence-specific primers. The PCR products were fluorescently labeled by primer extension with 6-arboxyfluorescein (6-FAM) 5'-labeled reporter sequence-specific primer (2 min at 95 C, 20 s at 68 C and 10 min at 72 C) and these products were digested with 5U of HpaI (New England Biolabs) for 2h at 37 C. The fragments were purified using Qiaquick PCR columns (Qiagen), analyzed on an ABI 3130xL genetic analyzer (Applied Biosystems) with peak positions identified by using a set of X-rhodamine (ROX)-labeled MapMarker1000 molecular weight standards (BioVentures). The raw capillary electrophoresis data was processed using Attagraph software (Attagene).

**Q.** With `CCN(CC)c1ccc2c(-c3ccccc3C(=O)O)c3ccc(=[N+](CC)CC)cc-3oc2c1` as the compound, how does the outcome read?
**A.** inactive

**Q.** With `CC(=O)c1c(C)cc(C(C)(C)C)cc1C` as the compound, how does the outcome read?
**A.** inactive

**Q.** With `Cc1cccc(C)c1C` as the compound, how does the outcome read?
**A.** inactive

**Q.** With `O=C1c2ccccc2C(=O)N1SC1CCCCC1` as the compound, how does the outcome read?
**A.** inactive

**Q.** Which outcome does the source give for `O=C(O)c1ccc(C(=O)O)cc1` here?
**A.** inactive

**Q.** With `CC(C)Oc1ccccc1O` as the compound, how does the outcome read?
**A.** inactive

**Q.** For `CC(=O)C(C)=O`, which outcome is on record?
**A.** inactive

**Q.** With `COC(C(=O)O)c1ccccc1` (stereo not given) as the compound, how does the outcome read?
**A.** inactive

**Q.** With `CC(C#N)(CCC(=O)O)N=NC(C)(C#N)CCC(=O)O` (stereo not given) as the compound, how does the outcome read?
**A.** inactive

**Q.** Which outcome does the source give for `CC(C)C1CCC(O)CC1` (stereo not given) here?
**A.** inactive

**Q.** With `CCN(CC)CCOC(=O)c1ccc(N)cc1` as the compound, how does the outcome read?
**A.** inactive

**Q.** Which outcome does the source give for `CCCCCCCCCCCCCC(=O)O` here?
**A.** inactive

**Q.** Which outcome does the source give for `O=C[C@@H](O)[C@H](O)[C@H](O)CO` here?
**A.** inactive

**Q.** Which outcome does the source give for `O=C[C@H](O)[C@H](O)[C@H](O)CO` here?
**A.** inactive

**Q.** Which AC50 does the source give for `C#C[C@]1(O)CC[C@H]2[C@@H]3CCC4=Cc5oncc5C[C@]4(C)[C@H]3CC[C@@]21C` here?
**A.** 5.83 µM (active)

**Q.** With `CC(=O)Nc1ccc(CC(=O)O)cc1` as the compound, how does the outcome read?
**A.** inactive

**Q.** Which outcome does the source give for `CCCCCCCCCCCCOCCO` here?
**A.** inactive

**Q.** For `CCOC(=S)SSC(=S)OCC`, which outcome is on record?
**A.** inactive

**Q.** Which outcome does the source give for `O=P(c1ccccc1)(c1ccccc1)c1ccccc1` here?
**A.** inactive

**Q.** For `CC(=O)Nc1ccc(C)cc1C`, which outcome is on record?
**A.** inactive

**Q.** Which outcome does the source give for `NC(=O)NC1NC(=O)NC1=O` (stereo not given) here?
**A.** inactive

**Q.** With `O=C=NC1CCC(CC2CCC(N=C=O)CC2)CC1` (stereo not given) as the compound, how does the AC50 read?
**A.** 63.1 µM (active)

**Q.** With `Cc1ncc([N+](=O)[O-])n1C` as the compound, how does the outcome read?
**A.** inactive

**Q.** Which outcome does the source give for `CC(C)(C)c1cc(CCC(=O)NN)cc(C(C)(C)C)c1O` here?
**A.** inactive

**Q.** Which outcome does the source give for `CC(CC(C)(C)C)CC(C)(C)CC(C)(C)C` (stereo not given) here?
**A.** inactive

**Q.** For `C=O`, which outcome is on record?
**A.** inactive

**Q.** With `Cc1ccc(O)c(C(C)(C)C)c1` as the compound, how does the outcome read?
**A.** inactive

**Q.** Which outcome does the source give for `CN(C)CCOCCN(C)C` here?
**A.** inactive

**Q.** For `CC1CCC2CC1C2(C)C` (stereo not given), which outcome is on record?
**A.** inactive

**Q.** With `CC1(C)CCC(C)(C)c2cc(C(=O)Nc3ccc(C(=O)O)cc3)ccc21` as the compound, how does the outcome read?
**A.** inactive

**Q.** For `CC(=O)O[C@]1(C(C)=O)CC[C@H]2[C@@H]3C[C@H](C)C4=CC(=O)CC[C@]4(C)[C@H]3CC[C@@]21C`, which outcome is on record?
**A.** inactive

**Q.** With `COC(=O)c1ccc(C)cc1` as the compound, how does the outcome read?
**A.** inactive

**Q.** Which outcome does the source give for `CC(=O)Nc1ccccc1O` here?
**A.** inactive

**Q.** With `Nc1cc([N+](=O)[O-])ccc1O` as the compound, how does the outcome read?
**A.** inactive

**Q.** With `ClCCCl` as the compound, how does the outcome read?
**A.** inactive

**Q.** With `COc1c(Cl)c(Cl)c(Cl)c(Cl)c1Cl` as the compound, how does the outcome read?
**A.** inactive

**Q.** Which outcome does the source give for `C[Si](O[Si](C)(C)C)O[Si](C)(C)C` here?
**A.** inactive

**Q.** For `CCC(O)CO` (stereo not given), which outcome is on record?
**A.** inactive

**Q.** Which outcome does the source give for `O=C(O)CCSCCC(=O)O` here?
**A.** inactive

**Q.** With `CSc1nnc(C(C)(C)C)c(=O)[nH]1` as the compound, how does the outcome read?
**A.** inactive
